The results in this text go back to the OligoGym collection.

Targets include MRFAP1; MRPL14; MRO; MTX3; MUDENG; MUC4; MUM1L1; MUL1; MYL4; MYCL1; MYH14; MYCBPAP.
What all share (test): pooled miR-30 sensor sort-seq; sequence = guide strand
Common to all, as to details: shRNA
Also: reference of the scale not given here.

Consider TCTGGATGAGCATATTGTCCAT, for which the sensor-assay potency score (higher = more potent) with MRFAP1 is -0.959.
As to TTGCCCACTCCATTCTTCTTAT, the sensor-assay potency score (higher = more potent) with MRPL14 was -0.852.
In the experiment with MRO, TATACTTTCTCACCTTGTCAGG came in with a sensor-assay potency score (higher = more potent) of -0.957.
In the experiment with MRO, ATACAGTCCATACACCAGCAGG gave a sensor-assay potency score (higher = more potent) of -1.19.
As to TTAATATTTATCTATGTGCTAC, the sensor-assay potency score (higher = more potent) with MTX3 is -0.31.
TAAGATCCTAAAATGAAGCTTT came in with a sensor-assay potency score (higher = more potent) with MUDENG of 0.347.
On the same count and under the same terms, next, TATCCTGAAGTGGAGATCCATT: -1.27.
For TTTTTACTGACTTCCCTCGTGT, the sensor-assay potency score (higher = more potent) in the experiment with MUC4 worked out at 0.677.
In the experiment with MUM1L1, TTGAGATTTATTTAGGATCTTT registered a sensor-assay potency score (higher = more potent) of -0.143.
In the experiment with MUM1L1, TAAACCAGACTATCATTCCTGT gave a sensor-assay potency score (higher = more potent) of -0.0642.
Take TACTCTTTAAATCTTCACCCAA: in the experiment with MUL1, the sensor-assay potency score (higher = more potent) is -0.305.
As to TTAACAGACCGCACAGCTCCTT, in the experiment with MUL1, the sensor-assay potency score (higher = more potent) was -0.45.
The same measure, in the same setting: the value for TTTAGCTCCCTTGAGCTCTTGG was -0.00208.
Sequence TTCTTAGTTGTACTTCTTCCTC registered a sensor-assay potency score (higher = more potent) in the experiment with MUDENG of -1.23.
TTTGTTTCTCTTTACAATCAAA displayed a sensor-assay potency score (higher = more potent) in the experiment with MUM1L1 of -1.34.
Sequence TTGAACTGAATGCTGATCTGCA had a sensor-assay potency score (higher = more potent) in the experiment with MUDENG of 0.719.
Turning to TAATCTAAGTTCAAAGAGCAGT, in the experiment with MUDENG, the sensor-assay potency score (higher = more potent) was -0.489.
In the case of TATAACAGCATAAGGCACGCAT, in the experiment with MUL1, the sensor-assay potency score (higher = more potent) is -0.0376.
Take TTGAGCTCTTGGGAGACCCGGG: the sensor-assay potency score (higher = more potent) in the experiment with MUL1 was -0.319.
TAACATTTGGCATGATTCCTTC: the sensor-assay potency score (higher = more potent) with MUDENG was -0.439.
TTATTCTTAGTTGTACTTCTTC came in with a sensor-assay potency score (higher = more potent) with MUDENG of 0.0203.
Sequence ATACACGGTCTCTAGACCCAGA registered a sensor-assay potency score (higher = more potent) in the experiment with MUL1 of -0.85.
In the experiment with MUM1L1, TTAGATACTTTGCTTCAGCTGC gave a sensor-assay potency score (higher = more potent) of -0.267.
Consider TTATTGATGCGTGAACAGCTAT, for which the sensor-assay potency score (higher = more potent) with MUDENG was -0.441.
TTTCTTTAACAGACCGCACAGC had a sensor-assay potency score (higher = more potent) with MUL1 of -0.894.
For TAACAGACCGCACAGCTCCTTC, in the experiment with MUL1, the sensor-assay potency score (higher = more potent) is -0.691.
TAACTGACACCATCCAAGGTGG came in with a sensor-assay potency score (higher = more potent) with MUC4 of -0.587.
As for TATTTGATTGCAGACTTCTTGT, in the experiment with MUM1L1, the sensor-assay potency score (higher = more potent) is 0.00671.
Regarding TAGTCTTGTCTTGATTCCCAGT, the sensor-assay potency score (higher = more potent) in the experiment with MUC4 is -0.823.
Sequence TTTGTTTCCACTTCACTTGGAA gave a sensor-assay potency score (higher = more potent) in the experiment with MUM1L1 of 0.402.
TTAGATAGTACTGCATGCCTTG came in with a sensor-assay potency score (higher = more potent) with MUL1 of -0.152.
Take TATTTCTGATATTTAAACCAGA: the sensor-assay potency score (higher = more potent) with MUM1L1 is -0.575.
For TTGAATGACTCTAAAGGTGGAG, in the experiment with MUDENG, the sensor-assay potency score (higher = more potent) is 0.345.
In the case of TTCTATAACAGCATAAGGCACG, in the experiment with MUL1, the sensor-assay potency score (higher = more potent) is -0.579.
With AAAAACTTGAACTGAATGCTGA, the sensor-assay potency score (higher = more potent) with MUDENG was -0.0187.
Turning to TTGTGAGTAGAAAACAGGGGTG, the sensor-assay potency score (higher = more potent) in the experiment with MUC4 is -0.53.
Regarding TTGGTGGGGAGACTCAAGCTGA, the sensor-assay potency score (higher = more potent) in the experiment with MUDENG was -1.09.
With TAACACATGCACTTTCCTCTTT, the sensor-assay potency score (higher = more potent) in the experiment with MUM1L1 is -0.0342.
As to TTGCAGTTTTCCACAAACTGGC, the sensor-assay potency score (higher = more potent) in the experiment with MUL1 was -0.401.
In the experiment with MUC4, TAGATGGAGAAGGACACACAGC came in with a sensor-assay potency score (higher = more potent) of -1.17.
In the experiment with MUM1L1, TAACTGGGTAACTAATATCAGC gave a sensor-assay potency score (higher = more potent) of -1.56.
Still for that read-out and setting: next, TTAGTGATCTTCCATAGGCAGT: -1.42; TTTGATTGCAGACTTCTTGTAA: 0.165; TTGTGGTACATTTTGAGACAGC: -1.11.
Take TAGTTTTGTATTCCAAATGTGT: the sensor-assay potency score (higher = more potent) with MUDENG was -0.698.
As to TCTTCATCTCTCCAGTCGGGGT, the sensor-assay potency score (higher = more potent) with MYL4 was -1.55.
As for TCATTCTCCGAGTCGCTTGGGC, the sensor-assay potency score (higher = more potent) with MYCL1 was -0.392.
For TAGTCGTAGAAATAGTGCTGGT, the sensor-assay potency score (higher = more potent) in the experiment with MYCL1 was -0.671.
On to TTCCTCTGCCTCCTCGTCGGAT, for which the sensor-assay potency score (higher = more potent) with MYH14 is -1.06.
In the experiment with MYL4, ATCTTCATCTCTCCAGTCGGGG returned a sensor-assay potency score (higher = more potent) of -0.885.
The sequence TTCTTTGTCTTTGATCCCCAGT displayed a sensor-assay potency score (higher = more potent) in the experiment with MYCBPAP of -0.525.
In the experiment with MYL4, TTGAACTCTTCAATCTGGTCGG showed a sensor-assay potency score (higher = more potent) of 0.391.
Sequence TCAATTTCTTCATTCTCCGAGT registered a sensor-assay potency score (higher = more potent) with MYCL1 of 0.102.
Turning to ATAGTCGTAGAAATAGTGCTGG, the sensor-assay potency score (higher = more potent) with MYCL1 was found to be 0.222.
Turning to TCTTTTCTGCAACTGCTGCTGC, the sensor-assay potency score (higher = more potent) with MYCL1 worked out at 0.0557.
For TATGACTTTCTTGTCATCCTTT, the sensor-assay potency score (higher = more potent) with MYCBPAP is 0.0986.
In the experiment with MYL4, TGAACTCTTCAATCTGGTCGGC had a sensor-assay potency score (higher = more potent) of 0.0317.
TAGAGCTGTCCCACTGTCCGGA yielded a sensor-assay potency score (higher = more potent) in the experiment with MYH14 of 0.0775.
Take TAGATCAGAAACAGACTCCGAT: the sensor-assay potency score (higher = more potent) with MYCBPAP amounted to 0.675.
In the case of TCTTTGAACTCTTCAATCTGGT, the sensor-assay potency score (higher = more potent) in the experiment with MYL4 is -0.00801.
